Pf Dd2 inh – blocks in vitro growth of P. falciparum Dd2. P. falciparum Dd2 growth, SYBR Green, 72 h. Potency, µM (titrated, usually from 28.9 µM), inactives show top-dose activity, negative = inhibition, hits mostly inhibitors. actives 4.3% (n = 120,000); active means well fitted inhibition curve with a large enough effect;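 further: plate controls were DMSO vehicle for no effect and reference drug for full effect; nearly all actives have a fitted effect of over 65% in size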
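Infected erythrocytes (Dd2, 0.3% parasitemia, 2.5% hematocrit final) are added to compound in RPMI-1640/Albumax II medium, grown 72 h at 37C in low oxygen, then lysed with saponin/Triton-X containing SYBR Green and read by fluorescence.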
Numbers without * were called inactive; i = inactive; [ ] = another dose, or the depositor's remark. This excerpt belongs to a sample that is enriched for hits. Potency means the concentration at half of the fitted maximal effect.

SMILES | Pf Dd2 inh
COc1ccc(C(=O)N2CCC3(C2)C(=NC2CCCCC2)NC(=O)N3c2cc(F)cc(F)c2)cc1 (stereo not drawn) | -28%
Cc1c(Cl)cccc1-n1ncc(C(=O)N2CCC(C)CC2)c1C1CCN(C(=O)OC(C)(C)C)CC1 | 11µM*
CCn1ncnc1CN1CCC(N2CCCC(C(=O)N3CCCC3)C2)CC1 (stereo not drawn) | 3%
N#Cc1cccc(C(=O)N2CCC3(CC2)NC(=O)N(Cc2ccccc2Cl)C3=O)c1 | i
COc1cc(OC)nc(N2C[C@H]3OC(=O)N(Cc4ccccc4OC)[C@H]3C2)n1 | 3.5µM*
CC1(C)[C@H](Cc2cc(CCO)on2)C[C@@H]1NCc1ccccc1O | i
O=C(c1ccc2c(c1)OCO2)N1CC2CC(C1)[C@H]1CCCC(=O)N1C2 (stereo partly drawn) | -11%
COc1ccc(CCN2CCCC(CN(C)C(=O)c3cnn(C(C)C)c3)C2)cc1 (stereo not drawn) | i
CN(C(=O)CN1C(=O)NC2(CCC(C(C)(C)C)CC2)C1=O)c1ccccc1 (stereo not drawn) | i
Cc1ccc(C2C=C(c3ccc(F)cc3)Nc3nc(CCCO)nn32)cc1 (stereo not drawn) | 8.9µM*
Cc1ccc(C(=O)N2CCC(c3n[nH]c(=O)n3-c3ccccc3)CC2)cc1C | -36%
COC[C@@H]1CN(Cc2cccc(OC)c2OC)C[C@H]1C(=O)N(C)C | -1%
CC(C)N1C[C@@H]2C[C@H]1C(=O)N(Cc1ccc(OC(F)(F)F)cc1)c1ccccc1O2 | 11µM*
CCN(C(=O)CCc1nc(-c2ccc(C)cc2)no1)c1cc(C)ccc1C | -15%
Cc1ccc(-n2ncc(C(=O)N3CCc4ccccc4C3)c2C2CCN(C(=O)OC(C)(C)C)CC2)cc1C | -2%
NCc1cccc(-c2cccc(C(F)(F)F)c2)c1 | 11µM*
CNC(=O)CCn1ncc2cc(OCc3ccccc3-c3ccccc3COC)ccc21 | 4µM*
CN1C[C@@H](NC(=O)c2ccco2)C[C@H]1c1nc(-c2ccc(F)cc2)no1 | -5%[44.1 µM]
CCCCCNC(=O)CCN(CC)C(=O)c1cc(C)oc1C | i
Cc1ccc(C2=NC3(CCN(C(=O)c4cccc5[nH]ccc45)CC3)ON2)cc1 | i
Cc1nn(-c2ccc(C(C)C)cc2)c(C)c1[C@@H]1C=C[C@@H](NC(=O)NCc2ccccc2)C1 | -30%[44.1 µM]
CCOc1ccc(S(=O)(=O)Nc2nc3ccccc3nc2Nc2ccc(OC)cc2)cc1 | -5%
O=C(CCC[C@@H]1[C@H]2CCCN3CCC[C@@H](CN1C(=O)c1ccccc1)[C@@H]23)NCCCN1CCCCC1 | -8%
COc1ccc(N2CC(C(=O)N3CCC(C(=O)NCC(F)F)C3)NC2=O)cc1 (stereo not drawn) | -13%
O=C1CC(c2ccccc2)N(C(=O)CNC(=O)C2CCC2)CCCCCCN1 (stereo not drawn) | 23%
SMILES | Pf Dd2 inh
CN(CC1CCOC1)S(=O)(=O)Cc1cccc(Cl)c1 (stereo not drawn) | i[5.79 µM]
COc1ccc(C2Cn3nnc(-c4nc(-c5ccc(Cl)cc5)no4)c3CO2)cc1 (stereo not drawn) | i
Cc1ccc(C)c(N2CCN(CCCNc3ncnc4onc(-c5ccc(Cl)cc5)c34)CC2)c1 | -9%
O=C(Nc1ccc(C2(C(=O)NCc3ccc(F)cc3)CCCCC2)cc1)C1CC1 | 4%
O=C(Nc1ccc(Br)cc1)c1ccc(F)c(S(=O)(=O)NC2CCCCCC2)c1 | 1.3µM*
COc1ccc(CNC(=O)Cn2c(=O)oc3cc(S(=O)(=O)N4CCCC4)ccc32)cc1 | -1%
COCC[C@]1(O)CCN(C(=O)CSc2ccccc2)C[C@H]1C | -6%
CN1Cc2ncnc(N3CCC(c4ccccc4)CC3)c2CN(c2ccccc2)C1=O | -12%
O=C(Nc1ccc(Oc2ccccc2)cc1)N[C@H]1CO[C@H]2[C@@H]1OC[C@@H]2Nc1nccc(-c2cccs2)n1 | 2%
O=C(NC1CCCCC1)[C@@H]1C[C@@H](O)CN1C1CCN(C(=O)c2ccccn2)CC1 | 5%
Cc1cccc(CN2C(=O)c3ccccc3S(=O)(=O)c3ccc(C(=O)N4CCCC4)cc32)c1 | i
CCCn1cc(S(=O)(=O)c2ccc(C)c(C)c2)c(=O)c2cc(F)c(N3CCCCC3)cc21 | 1%
CN1CCN(c2ncnc3c2cnn3-c2cccc(Cl)c2)CC1 | i
COc1cccc(CN2C(=O)c3ccccc3Sc3ccc(C(=O)NCCc4ccc(Cl)cc4)cc32)c1 | 11µM*
CCOC(=O)N1CCc2c(sc(NCc3ccc(N(CC)CC)cc3)c2C(=O)Nc2cc(OC)ccc2OC)C1 | 7.9µM*
COc1cccc(C2CNC(=O)c3nc(Cn4nc(C)c(C)c4C)[nH]c3C2)c1 (stereo not drawn) | 10µM*
CC1CCN([C@@H]2[C@H](O)[C@H](CO)O[C@@H]2CNC2CCCCC2)CC1 | i
O=C1CC(c2noc(-c3ccc(F)cc3)n2)CN1C1CCCCC1 (stereo not drawn) | -20%
CN1[C@H]2CC[C@@H]1CN(C(=O)c1cccc(CCC(C)(C)O)c1)CC2 | -7%
CC1(c2noc(C3CCOCC3)n2)CCN(Cc2ccc(Cl)cc2F)CC1 | -17%
CC(C)C[C@@H]1N[C@H](C(=O)NC2CCCC2)Cc2cn(Cc3nccn3C)c3cccc1c23 | -5%[44.1 µM]
Cc1cc(C)cc(-c2ccccc2CN)c1 | 13µM*
CCc1ccc(Oc2c(C(F)(F)F)oc3c(CN4CCC(C)CC4)c(O)ccc3c2=O)cc1 | 0.32µM*
COc1ccc(C[C@H](NC(=O)C2=C[C@@H](NC(=O)CSCC(=O)O)[C@@H](O)[C@H](O)C2)C(N)=O)cc1 | 17%
c1csc(-c2nc3nccc(-c4cccs4)n3n2)c1 | -21%
SMILES | Pf Dd2 inh
CCOC(=O)C1(Cc2ccccc2C)CCCN(C(=O)c2csc(C)n2)C1 (stereo not drawn) | -3%
COCCN1CCCCCC(O)c2cc(C(=O)NCC3CC3)ccc21 (stereo not drawn) | i
OC1(c2csc(CN3CCc4ccccc4C3)n2)CCN(Cc2ccccc2F)CC1 | i
Cc1cccc(NC(=O)c2ccc3c(c2)N(C)C2CCCN2C3=O)c1C (stereo not drawn) | i
Cc1ncoc1C(=O)N1CCC2(CCCN(Cc3cccc(F)c3F)C2=O)C1 (stereo not drawn) | i
Cc1cccc(-c2nc3c4ccccc4nc(NCc4ccc(Cl)cc4)n3n2)c1 | -16%
COc1ccc(OCC(=O)N(Cc2cccs2)c2ccc(OC)cc2)cc1 | -20%
CCc1nc(-c2c3n(c(=O)n(CC(=O)NC4CCCCC4)c2=O)CCCCC3)no1 | 15%
CCCS(=O)(=O)NCC(=O)N1CCCCCCNC(=O)CC1c1ccccc1 (stereo not drawn) | 6%
COCCn1c(Cn2cnc(C(C)(C)C)c2)nnc1C1CC(N)C1 (stereo not drawn) | -7%
COc1ccccc1-c1nc(-c2nnn3c2COC(c2ccccc2Cl)C3)no1 (stereo not drawn) | -5%
Cc1ccc(OCc2nc(C3CCN(C(=O)c4ccncc4)CC3)no2)cc1 | i
O[C@H]1[C@H](NCc2ccncc2)[C@H]2CO[C@H](O2)[C@@H]1N1CCC(Cc2ccccc2)CC1 | i
O=C(N[C@H]1C[C@H]2C(=O)NC[C@@H](CCC(=O)N3CCN(c4ccccn4)CC3)N2C1)c1cccs1 | -5%
COc1ccc(C(=O)N2C[C@@H]3OCC(=O)N(Cc4nccn4C)[C@@H]3C2)cc1 | 11%[44.1 µM]
O=C(O)C1CCc2nc(N3CCN(C(=O)C4CCC4)CC3)sc2C1 (stereo not drawn) | -20%
N#Cc1cccc(C(=O)Nc2ccc([C@H]3OCC(=O)N(Cc4cccnc4)[C@@H]3CO)cc2)c1 | i
O=C(Nc1ccccc1)N1CCC2(CC1)SCC(=O)N2c1ccc(Cl)cc1 | i
